Measurements from PubChem BioAssay AID1159580 (chemical genetic matrix, 2015).
Where “and” joins values, the source holds several entries; their conditions need not be identical. Equal values may be shown once. The campaign covered roughly 5,500 compounds. About 2,000 (36%) were called active. About 18% were inconclusive and are not listed. Cut-off read from the data, not from the text of the source: active = normalized growth mostly below about 0.91 (no sharp cut-off); inconclusive = no clear call, values can overlap the other calls; inactive = mostly above about 0.92. This is one part of the list.

Test: chemical genetic growth profiling, strain panel (AID 1159580);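 note: tested at 20 µM; growth read once vehicle control cultures reached saturation at 30 °C; 1 = growth at the plate median or of vehicle wells; lower values mean less growth of the strain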
Details: S. cerevisiae deletion strains, growth OD

Measured: normalized growth

CC(=O)Oc1ccccc1C(=O)Oc1ccccc1C(=O)O
inactive: locus YAL013W, strain DEP1, hits give low values 0.989 | locus YAL021C, strain ccr4, hits give low values 1.01 | locus YAL026C, strain drs2, hits give low values 1.01 | locus YAL030W, strain snc1, hits give low values 1 | locus YBL061C, strain skt5, hits give low values 1 | locus YBR009C, strain hhf1, hits give low values 1.01 | locus YBR021W, strain FUR4, hits give low values 0.981 | locus YBR023C, strain chs3, hits give low values 0.998 | locus YBR171W, strain sec66, hits give low values 1 | locus YBR229C, strain ROT2, hits give low values 0.992 | locus YBR231C, strain swc5, hits give low values 0.995 | locus YBR279W, strain paf1, hits give low values 1 | locus YCL011C, strain gbp2, hits give low values 1.02 | locus YCL016C, strain dcc1, hits give low values 1 | locus YCL029C, strain bik1, hits give low values 0.98 | locus YCL069W, strain vba3, hits give low values 1 | locus YCR088W, strain abp1, hits give low values 1 | locus YDL005C, strain med2, hits give low values 0.995 | locus YDL035C, strain GPR1, hits give low values 1 | locus YDL040C, strain nat1, hits give low values 1 | locus YDL074C, strain BRE1, hits give low values 1.01 | locus YDL101C, strain DUN1, hits give low values 0.997 | locus YDL134C, strain PPH21, hits give low values 1.02 | locus YDL185W, strain tfp1, hits give low values 0.987 | locus YDL192W, strain arf1, hits give low values 0.993 | locus YDR001C, strain nth1, hits give low values 1.01 | locus YDR069C, strain doa4, hits give low values 0.996 | locus YDR101C, strain arx1, hits give low values 0.994 | locus YDR137W, strain rgp1, hits give low values 1 | locus YDR150W, strain NUM1, hits give low values 0.996 | locus YDR159W, strain sac3, hits give low values 0.962 | locus YDR162C, strain NBP2, hits give low values 1.02 | locus YDR195W, strain ref2 0.962 | locus YDR297W, strain sur2, hits give low values 1.01 | locus YDR318W, strain mcm21, hits give low values 0.986 | locus YDR334W, strain swr1, hits give low values 1 | locus YDR335W, strain msn5, hits give low values 1 | locus YDR388W, hits give low values 0.986 | locus YDR392W, strain spt3, hits give low values 0.954 | locus YDR502C, strain sam2, hits give low values 0.985 | locus YEL003W, strain gim4, hits give low values 1.01 | locus YEL037C, strain rad23, hits give low values 1 | locus YEL061C, strain CIN8 (second series), hits give low values 1.01 | locus YEL061C, strain CIN8, hits give low values 0.999 | locus YER015W, strain faa2, hits give low values 0.997 | locus YER016W, strain bim1, hits give low values 1 | locus YER110C, hits give low values 0.98 | locus YER111C, strain swi4, hits give low values 0.994 | locus YER155C, strain BEM2 (second series), hits give low values 1.02 | locus YER155C, strain BEM2, hits give low values 0.986 | locus YER167W, strain BCK2, hits give low values 0.991 | locus YFR010W, strain ubp6, hits give low values 1.02 | locus YGL078C, strain dbp3, hits give low values 0.977 | locus YGL086W, strain mad1, hits give low values 0.984 | locus YGL167C, strain pmr1, hits give low values 0.996 | locus YGL173C, strain kem1, hits give low values 1.02 | locus YGL227W, strain vid30, hits give low values 0.998 | locus YGL240W, strain doc1, hits give low values 0.978 | locus YGL248W, strain PDE1, hits give low values 0.992 | locus YGL253W, strain hxk2, hits give low values 0.996 | locus YGR078C, strain PAC10, hits give low values 1.01 | locus YGR135W, strain pre9, hits give low values 0.999 | locus YGR229C, strain SMI1, hits give low values 1.01 | locus YGR252W, strain gcn5, hits give low values 0.966 | locus YHR013C, strain ard1, hits give low values 1.01 | locus YHR027C, strain rpn1, hits give low values 0.985 | locus YHR030C, strain SLT2, hits give low values 0.991 and 0.986 | locus YHR079C, strain IRE1 (second series), hits give low values 0.983 | locus YHR079C, strain IRE1, hits give low values 0.995 | locus YHR094C, strain hxt1, hits give low values 0.98 | locus YHR129C, strain ARP1, hits give low values 1 | locus YHR142W, strain chs7, hits give low values 1.01 | locus YHR200W, strain rpn10, hits give low values 0.97 | locus YIL066C, strain RNR3, hits give low values 0.982 | locus YIL073C, strain SPO22, hits give low values 0.975 | locus YIL125W, strain kgd1, hits give low values 0.977 | locus YIR030C, strain dcg1, hits give low values 0.983 | locus YJL092W, strain hpr5, hits give low values 1.01 | locus YJL095W, strain BCK1 (second series), hits give low values 0.997 | locus YJL095W, strain BCK1, hits give low values 1.01 and 1 | locus YJL115W, strain asf1, hits give low values 1.01 | locus YJL129C, strain trk1, hits give low values 1.01 | locus YJL134W, strain LCB3, hits give low values 0.992 | locus YJL154C, strain vps35, hits give low values 1 | locus YJL164C, strain tpk1, hits give low values 0.996 | locus YJL166W, strain qcr8, hits give low values 1.01 | locus YJL168C, strain set2, hits give low values 0.981 | locus YJL187C, strain SWE1 (second series), hits give low values 0.993 | locus YJL187C, strain SWE1, hits give low values 1.01 | locus YJR043C, strain POL32, hits give low values 0.995 | locus YJR066W, strain TOR1, hits give low values 0.905
